In PubChem BioAssay AID651640 (Broad Institute, 2012):
“And” between values parts separate entries of the source, which are not always exact repeats. Equal entries are not always repeated. The whole screen tested about 350,000 compounds, of which about 6,000 (1.7%) were called active. Roughly 5% stayed inconclusive and do not appear here. Cut-off read from the data, not from the text of the source: active = CPE inhibition above about 20% (passing the limit was not always enough); inconclusive = no clear call, values can overlap the other calls; tested in BHK-21 cells. The sample as a whole holds a higher share of actives than the screen did. Where a structure was tested more than once in an assay, its records may differ in their call.

Experiment: protection of cells from dengue 2 killing – plate reader, single concentration, primary screen (AID 651640);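 note: 0% = median of neutral control wells and 100% = median of positive control wells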
Settings: DENV2-infected cells, cytopathic effect rescue, at 9.99 µM, stronger effect = higher value

SMILES	CPE inhibition
COc1ccccc1-c1ccc([C@@H]2[C@@H](CO)N3CCCCN(C(=O)c4ccncc4)C[C@@H]23)cc1	-5.15% (inactive)
C[C@@H]1CN([C@@H](C)CO)C(=O)c2cc(NC(=O)Cn3cnnn3)ccc2O[C@H]1CN(C)Cc1ccc(C(F)(F)F)cc1	-5.69% (inactive)
CO[C@@H]1CN(C)C(=O)c2cc(NC(=O)NC3CCCCC3)ccc2OC[C@H](C)N(CC2CC2)C[C@H]1C	5.48% (inactive)
CCCCCCCCCCCCN1[C@@H](CC(C)=O)c2cc(F)cc(F)c2S1(=O)=O	37.7% (active)
CN1C(=O)c2cc(NC(=O)Cc3ccccc3)ccc2OC[C@H]2O[C@H](CC(=O)NCc3ccc(Cl)cc3)CC[C@H]21	-3.46% (inactive)
O=C(C1CCN(S(=O)(=O)c2ccc(Br)s2)CC1)N1CCN(c2ccccc2)CC1	-4.17% (inactive)
COc1cccc(C(=O)NCCSc2ccc(Br)cc2)c1	14.3% (inactive)
O=C(C1CCOCC1)N1CC(=O)N2[C@H](CO)[C@H](c3ccc(C#CC4CCCCC4)cc3)[C@H]2C1	-10.5% (inactive)
COc1ccc2c3c(n(C)c2c1)[C@@H](CO)N(C(C)=O)CC31CCN(C(=O)C2CC2)CC1	-6.89% (inactive)
COc1ccc(S(=O)(=O)Nc2ccc3c(c2)C(=O)N([C@@H](C)CO)C[C@H](C)[C@H](CN(C)S(=O)(=O)c2c(C)noc2C)OCCCC[C@@H](C)O3)cc1	36% (active)
C[C@H](CO)N1C[C@H](C)[C@H](CN(C)Cc2ccccc2)OCCCC[C@H](C)Oc2ccc(NC(=O)c3ccccc3)cc2C1=O	-7.82% (inactive)
O=C(CN1CCC(NC(=O)Nc2ccccc2)CC1)Nc1cccc([N+](=O)[O-])c1	-9.16% (inactive)
C[C@@H]1CN([C@H](C)CO)C(=O)c2cc(NC(=O)Nc3ccc(F)cc3)ccc2O[C@@H](C)CCCCO[C@H]1CN(C)Cc1ccc(Cl)c(Cl)c1	-2.33% (inactive)
COCC(=O)N1[C@H](CO)[C@@H](c2ccccc2)[C@H]1CN(C)C(=O)c1ccncc1	-13.8% (inactive)
COc1ccc(-c2ccc([C@@H]3[C@@H](CO)N4CCCCN(C(=O)NC(C)C)C[C@H]34)cc2)cc1	63.6% (active)
CO[C@@H]1CN(C)C(=O)c2cc(NS(=O)(=O)c3cn(C)cn3)ccc2OC[C@@H](C)N(CCC(F)(F)F)C[C@H]1C	-9.32% (inactive)
O=S(=O)(NC[C@H]1[C@@H](c2ccccc2)[C@@H](CO)N1CC1CC1)c1ccccc1	8.65% (inactive)
COc1ccc2c(C)c(CCC(=O)NC3CC3)c(=O)oc2c1C	63.2% (active)
C[C@H]1CN([C@@H](C)CO)S(=O)(=O)c2ccc(C#Cc3cccc(F)c3)cc2O[C@@H]1CN(C)S(=O)(=O)c1cn(C)cn1	-0.538% (inactive)
CC(C)(C)[C@H]1C=C(C(=O)NCc2ccccc2)O[C@@H](OCc2ccc(CO)cc2)C1	51.1% (active) and -3.51% (inactive)
COc1ccc(C#Cc2ccc3c(c2)[C@]2(C(=O)N3)[C@H](c3ccccc3OCCO)N3[C@H](c4ccccc4)[C@H](c4ccccc4)OC(=O)[C@H]3[C@@H]2C(=O)N2CCCCCCC2)cc1	22.3% (active)
CN1c2ccc(-c3ccc(F)cc3)cc2[C@@H]2[C@@H](CCN2S(=O)(=O)c2ccc(F)cc2)[C@@H]1CO	-22.1% (inactive)

SMILES	CPE inhibition
CO[C@H]1CN(C)C(=O)c2cc(NS(=O)(=O)CC(F)(F)F)ccc2OC[C@@H](C)N(C(=O)c2ccc3c(c2)OCO3)C[C@@H]1C	15.3% (inactive)
C[C@H](CO)N1C[C@H](C)[C@H](CN(C)Cc2ccncc2)Oc2cc(-c3cncnc3)ccc2S1(=O)=O	-6.89% (inactive)
C[C@@H]1CCCCO[C@@H](CN(C)C(=O)CCC(F)(F)F)[C@@H](C)CN([C@H](C)CO)C(=O)c2cc(NC(=O)CCC(F)(F)F)ccc2O1	4.89% (inactive)
C[C@H]1CCCCO[C@@H](CN(C)S(=O)(=O)c2cccs2)[C@@H](C)CN([C@@H](C)CO)C(=O)c2cc(NS(=O)(=O)c3ccc(Cl)cc3)ccc2O1	-0.143% (inactive)
COCCN1C(=O)N[C@@H](CCc2ccccc2)[C@H](C(C)=O)[C@H]1C	-5.61% (inactive)
CN1[C@@H]2c3ccc(-c4cccc(F)c4)c(=O)n3C[C@@H]2[C@@H](CO)[C@@H]1C(=O)NC1CCC1	-3.71% (inactive)
CCS(=O)(=O)Nc1ccc(C(=O)NCCSc2ccccc2)cc1	32% (active)
O=S(=O)(NC[C@H]1[C@H](c2ccccc2)[C@H](CO)N1CC1CC1)c1ccccc1	16.5% (inactive)
C[C@H](O)C#Cc1ccc2c(c1)O[C@H](CN(C)Cc1ccccn1)[C@@H](C)CN([C@@H](C)CO)S2(=O)=O	3.01% (inactive)
Cc1ccc(-n2c(SCC(=O)N3CCC(C(=O)O)CC3)nc3ccccc3c2=O)cc1C	31.6% (active)
CCC(=O)Nc1ccc2c(c1)OC[C@H](C)N(C(=O)c1ccccc1F)C[C@@H](C)[C@H](OC)CN(C)C2=O	-6.62% (inactive)
C/C=C\C=C\C(=O)N1CC2(CC(c3cccc(NC(=O)/C(C)=C\C)c3)=NO2)C[C@H]1C(N)=O (stereo partly specified)	11.7% (inactive)
CCCNC(=O)N1[C@H](CO)[C@@H]2c3ccccc3N(C(=O)C3CCOCC3)C[C@@H]21	9.68% (inactive)
O=C(Cc1ccncc1)N[C@H]1CC[C@H](CCn2cc(-c3ccccc3F)nn2)O[C@@H]1CO	-5% (inactive)
CCCNC(=O)[C@H]1[C@H](CO)[C@H]2Cn3c(cccc3=O)[C@H]2N1Cc1ccccc1Cl	140% (active)
C[C@@H]1CCCCO[C@@H](CN(C)Cc2ccc(C(=O)O)cc2)[C@H](C)CN([C@H](C)CO)C(=O)c2cc(NC(=O)Nc3ccc(F)cc3)ccc2O1	4.69% (inactive)
O=C(OCC(=O)N1CCOCC1)c1ccc(N2CCOCC2)c([N+](=O)[O-])c1	2.84% (inactive)
COC(=O)C[C@@H]1C[C@H]2c3cc(NC(=O)CN(C)C)ccc3O[C@H]2[C@H](CO)O1	1.76% (inactive)
COc1ccc(OC)c(/C(C)=N\NC(=O)c2cc3cc(Cl)ccc3n2C)c1	69.2% (active)
CCCNC(=O)N1CC2(C1)[C@H](c1ccccc1)[C@@H](CO)N2C(=O)C1CC1	16.7% (inactive)
CCOc1ccc(/C=C/C(=O)N(CC)CC(=O)NCc2cccs2)cc1OC	67.5% (active)
CN1CCN(C(=O)c2cc3c(c(-c4cccc(-c5ccc(C(=O)N(C)C)cc5)c4)n2)[C@@H](CCO)N([S@](=O)C(C)(C)C)C3)CC1	1.85% (inactive)

SMILES	CPE inhibition
CN(C)CC(=O)N1[C@H](C(=O)NC2CCC2)[C@@H](CO)[C@@H]2Cn3c(ccc(-c4ccc(F)cc4)c3=O)[C@@H]21	2.93% (inactive)
CC(=O)N1C[C@@H]2[C@H](c3ccccc31)[C@H](CO)N2C(=O)Nc1ccc(F)cc1	-5.97% (inactive)
CN1CCN(C(=O)C[C@H]2CC[C@H]3[C@@H](COC[C@H](O)CN3CC3CCOCC3)O2)CC1	-5% (inactive)
C=CCOc1c(CNn2cn[nH]c2=S)cccc1OC	-7.79% (inactive)
C[C@@H]1CN([C@@H](C)CO)C(=O)c2cc(C3=CCCC3)cnc2O[C@@H]1CN(C)C(=O)Cc1ccncc1	-2.39% (inactive)
O=C1CCC/C=C\C[C@@H](CC(=O)N(CCO)Cc2ccccc2)C(=O)NCCO1	-1.93% (inactive)
C[C@@H]1CCCCO[C@H](CN(C)C(=O)Nc2ccc3c(c2)OCO3)[C@H](C)CN([C@H](C)CO)C(=O)c2cc(NS(C)(=O)=O)ccc2O1	11.9% (inactive)
Cc1noc(C)c1NC(=O)Nc1ccc2c(c1)C(=O)N([C@H](C)CO)C[C@@H](C)[C@H](CN(C)S(=O)(=O)c1ccc(Cl)cc1)OCCCC[C@H](C)O2	-4.55% (inactive)
O=C(N[C@H](Cc1ccccc1)C(=O)N1CCCN(Cc2cccs2)CC1)[C@H]1O[C@@H](n2ccc(=O)[nH]c2=O)[C@H](O)[C@@H]1O	-10.6% (inactive)
COC(=O)C1=C(C)N(Cc2ccc(C(F)(F)F)cc2)C(=NCc2ccccc2)NC1c1ccccc1C(F)(F)F (stereo unspecified)	16% (inactive)
C[C@H](CO)N1C[C@H](C)[C@H](CN(C)C)Oc2ncc(C#Cc3ccc(F)cc3)cc2C1=O	-5.08% (inactive) and 2.36% (inactive)
Cc1cc(C(=O)OCC(=O)N2c3ccccc3NC(=O)C2(C)C)c(C)n1-c1ccccc1	-1.8% (inactive)
CCOC(=O)[C@H]1[C@H]2COc3ccc(C)cc3[C@@H]2N2C(=O)CN(Cc3ccc(F)cc3)C(=O)[C@@]12C	-7.57% (inactive)
Cc1ccccc1OCCC(=O)OCC(=O)NC(C)c1ccccc1 (stereo unspecified)	4.9% (inactive)
C[C@H]1CN([C@@H](C)CO)C(=O)Cc2cc(NC(=O)Nc3ccc(F)cc3)ccc2O[C@H]1CN(C)S(=O)(=O)c1ccccc1	1.86% (inactive)
C[C@H]1CN([C@@H](C)CO)C(=O)c2cc(C3=CCCC3)cnc2O[C@@H]1CN(C)C(=O)c1ccccc1	-6.29% (inactive)
Cn1cnc(S(=O)(=O)N2C[C@@H]3N[C@H](C2)C3c2ccc(/C=C/c3ccccc3)cc2)c1 (stereo partly specified)	1.24% (inactive) and -2.99% (inactive)
CNC[C@H]1Oc2cc(C#Cc3ccccc3)ccc2S(=O)(=O)N([C@@H](C)CO)C[C@@H]1C	10.6% (inactive)
COc1ccc(-c2cc(NC=O)c3ncc(-c4cc(OC)c(OC)c(OC)c4)n3c2)c(OC)c1	42.3% (active)
COc1cccc(-c2ccc([C@H]3[C@H](CO)N4CCCCN(S(=O)(=O)c5cccs5)C[C@@H]34)cc2)c1	-2.61% (inactive)
C[C@@H]1CN([C@H](C)CO)C(=O)Cc2cc(NC(=O)C3CCCCC3)ccc2O[C@@H]1CN(C)Cc1ccc(C(F)(F)F)cc1	31.3% (active)
CCC(CO)Oc1cc(NC(=O)c2cccc(F)c2)c2ncn(C(C)C)c2c1 (stereo unspecified)	-10.5% (inactive)
